{
  "source": "PubChem BioAssay",
  "key": {"[1]": {"assay": "Wnt pathway potentiators raising nuclear beta-catenin – imaging, WNT3A-conditioned medium, mouse C2C12, NPC library, primary screen (AID 1117326; in the data active = nuclear beta-catenin stimulation mostly above about 4.2%, no sharp cut-off; inactive = mostly below about 10%)", "details": "stronger effect = higher value"}, "[2]": {"assay": "stimulators of insulin release from INS-1E, primary screen, cell-based, 5 mM glucose, NPC library (AID 1117329;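 active = compound raises insulin release from rat beta cells at 5 mM glucose, no numeric limit stated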)", "details": "rat INS-1E insulin secretion, at 10 µM, stronger effect = higher value"}, "[3]": {"assay": "growth inhibition of GSK3B-pretreated HCT116 cells – cell-based, CellTiter-Glo, 0.2 to 20 µM (AID 1117336;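 active = compounds lowering colon cancer cell viability after pretreatment blocking the GSK3B kinase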)", "details": "HCT116 viability after GSK3B inhibitor, at 20 µM, stronger effect = higher value"}, "[4]": {"assay": "inhibition of endothelial tube formation, primary screen, imaging, VEGF stimulated, CD31 staining, tube area, NPC library (AID 1117340;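 active = compound that reduces growth-factor-driven endothelial tube area in a mixed cell culture, no cutoff stated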)", "details": "VEGF-stimulated ADSC/ECFC co-culture, at 10 µM, stronger effect = higher value"}, "[5]": {"assay": "GLP1 release stimulators, primary, NCI-H716, NPC library (AID 1117341;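 active = compound raises GLP1 secretion from the human gut endocrine cells, with no numeric limit stated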)", "details": "NCI-H716 cells, at 10 µM, stronger effect = higher value"}, "[6]": {"assay": "HCT116 colon cancer cell growth inhibition, primary screen, CellTiter-Glo luminescence, NPC library (AID 1117342;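 active = compounds that lower survival of HCT116 colon cancer cells in the luminescence readout, no numeric limit stated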)", "details": "at 20 µM (top of the series)"}, "[7]": {"assay": "reduced SW480 viability measured with CellTiter-Glo, NPC library, primary (AID 1117343;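 active = compounds that lower viability of the colon cancer cells in the luminescence readout, with no numeric limit stated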)", "details": "CellTiter-Glo luminescence; at 20 µM (top of the series) unless noted"}, "[8]": {"assay": "NPC library primary testing for decreased DLD-1 cell viability via CellTiter-Glo (AID 1117346;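 active = compounds that lower survival of DLD-1 colon cancer cells in the luminescence readout, no cutoff given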)", "details": "DLD-1 viability, CellTiter-Glo luminescence; at 20 µM (top of the series)"}, "[9]": {"assay": "EMT-state selective cytotoxicity in co-culture – imaging, PC-3E GFP, TEM4-18 mCherry, primary screen (AID 1345086;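 active = compounds killing one labelled cell type while sparing the other, by normalised counts and ratio limits, not self-fluorescent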;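 as to all read-outs here: cells exposed to compound for 72 h before imaging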;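 as to red/green cell ratio (normalised): normalised mesenchymal count divided by normalised epithelial count so high means epithelial killing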)", "details": "PC-3E GFP / TEM4-18 mCherry co-culture, imaging cell counts, at 1 µM; for red/green cell ratio (normalised): actives lie on both sides, counts scaled to control wells, 1 = unselective"}, "[10]": {"assay": "viability loss with induced miR-34 in A549 – imaging, A549 dox-inducible miR-34, nuclei and caspase counts, primary screen (AID 1347080)", "details": "A549 miR-34 inducible, Hoechst nuclei count, 48 h"}, "[11]": {"assay": "MELAS cybrid and Rieske KO viability enhancers – cell-based, MELAS cybrids, Rieske KO mouse fibroblasts, CellTiter-Glo, primary screen (AID 1508586;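 active = mean z-score across replicates of 1.96 or higher in either the MELAS or the Rieske mutant cell line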;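 also: z relative to plate mean and SD of compound and empty wells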)", "details": "low glucose"}, "[12]": {"target": "NAD(+) hydrolase SARM1 (Homo sapiens) (UniProt Q6SZW1)", "sequence (Q6SZW1 whole entry, looked up)": "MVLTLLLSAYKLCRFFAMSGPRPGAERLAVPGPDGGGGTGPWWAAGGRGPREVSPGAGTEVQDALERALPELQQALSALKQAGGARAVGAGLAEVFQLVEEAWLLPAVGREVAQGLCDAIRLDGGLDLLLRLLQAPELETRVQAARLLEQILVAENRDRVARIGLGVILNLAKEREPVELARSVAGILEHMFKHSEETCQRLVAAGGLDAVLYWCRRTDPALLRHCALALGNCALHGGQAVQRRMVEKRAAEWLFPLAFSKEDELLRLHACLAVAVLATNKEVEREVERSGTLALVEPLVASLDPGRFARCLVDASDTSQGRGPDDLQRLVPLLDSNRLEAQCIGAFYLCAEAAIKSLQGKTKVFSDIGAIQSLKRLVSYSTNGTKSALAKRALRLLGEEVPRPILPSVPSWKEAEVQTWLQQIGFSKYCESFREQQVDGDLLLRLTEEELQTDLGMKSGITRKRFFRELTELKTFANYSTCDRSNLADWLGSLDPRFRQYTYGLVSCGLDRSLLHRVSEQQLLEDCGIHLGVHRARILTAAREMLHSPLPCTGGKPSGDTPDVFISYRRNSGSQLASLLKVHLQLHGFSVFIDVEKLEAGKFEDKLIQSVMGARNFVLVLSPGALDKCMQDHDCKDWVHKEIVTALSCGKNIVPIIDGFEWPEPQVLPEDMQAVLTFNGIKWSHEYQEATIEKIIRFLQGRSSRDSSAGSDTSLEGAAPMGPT", "assay": "blocking NAD cleavage by SARM1 SAM-TIR – cell lysate, NAD-Glo luminescence (AID 1508614;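 active = compound whose remaining NAD level is above about 45 nM, limit read from the data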)", "details": "SAM-TIR HEK293T lysate NADase, at 1 µM, stronger effect = higher value"}, "[13]": {"assay": "P. berghei load reduction in hepatocytes – cell-based, HepG2, luciferase luminescence, HepG2 viability, primary screen (AID 624349; in the data active = parasite load remaining mostly below about 12%, no sharp cut-off; inactive = mostly above about 10%;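 also: 100% = mean of DMSO negative control wells on the same plate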)", "details": "P. berghei liver stage in HepG2, luciferase luminescence, concentration not given here; parasite load remaining: stronger effect = lower value; viability: measured here: HepG2 viability without parasites"}, "[14]": {"assay": "compounds altering viability of human ES cells (AID 493140; call rule not given here;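 also: cells exposed to compounds for four days before counting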)", "details": "human embryonic stem cell survival screen; stronger effect = higher value"}, "[15]": {"details": "measured here: epithelial PC-3E GFP cell survival"}, "[16]": {"details": "measured here: mesenchymal TEM4-18 mCherry cell survival"}, "[17]": {"details": "stronger effect = lower value, cell number ratio, induced over uninduced"}, "[18]": {"details": "measured here: relative caspase fold change +Dox/-Dox"}, "[19]": {"details": "measured here: total cells with miR-34 induction, stronger effect = lower value"}, "[20]": {"details": "measured here: total cells without miR-34 induction"}, "[21]": {"details": "MELAS cybrid survival, CellTiter-Glo 48 h, stronger effect = higher value"}, "[22]": {"details": "Rieske KO mouse fibroblast survival, CellTiter-Glo 72 h"}},
  "note": "“And” between values parts separate entries of the source, which are not always exact repeats. Identical values can stand only once. More than one record can exist for a structure, and the calls need not agree. The source made the active and inactive calls.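 The calls were made as follows, unless noted: active = compounds whose cell count with miR-34 switched on is under 0.7 times the count with it off; inactive = the rest.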",
  "data": [
    {"smiles": "OC1(c2ccc(Cl)c(C(F)(F)F)c2)CCN(CCCC(c2ccc(F)cc2)c2ccc(F)cc2)CC1", "values": [
      {"measurement": "nuclear beta-catenin stimulation", "setting": "[1]; at 10 µM", "value": "-2.1% (inactive)"},
      {"measurement": "nuclear beta-catenin stimulation", "setting": "[1]; stimulation, at 2 µM", "value": 27.1, "unit": "%"},
      {"measurement": "insulin secretion stimulation", "setting": "[2]", "value": "0.05% (inactive)"},
      {"measurement": "viability decrease", "setting": "[3]", "value": "117% (active)"},
      {"measurement": "tube area decrease", "setting": "[4]", "value": "112% (active)"},
      {"measurement": "GLP1 secretion stimulation", "setting": "[5]", "value": "51.4% (active)"},
      {"measurement": "inhibition of viability", "setting": "[6]", "value": "124% (active)"},
      {"measurement": "viability decrease (inhibition)", "setting": "[7]", "value": "158% (active)"},
      {"measurement": "viability decrease (inhibition)", "setting": "[8]", "value": "101% (active)"},
      {"measurement": "red/green cell ratio (normalised)", "setting": "[9]", "value": "0.98 (inactive)"},
      {"measurement": "normalised cell number", "setting": "[9]; [15]", "value": 0.98},
      {"measurement": "normalised cell number", "setting": "[9]; [16]", "value": 0.96},
      {"measurement": "fold change", "setting": "[10]; [17]", "value": "0.677 (active) and 0.99 (inactive)"},
      {"measurement": "fold change", "setting": "[10]; [18]", "value": "1.19 and 0.678"},
      {"measurement": "cell count", "setting": "[10]; [19]", "value": "3030 and 2930"},
      {"measurement": "cell count", "setting": "[10]; [20]", "value": "4480 and 2970"},
      {"measurement": "z-score", "setting": "[11]; [21]", "value": "-0.344 (inactive)"},
      {"measurement": "z-score", "setting": "[11]; [22]", "value": -0.197},
      {"measurement": "remaining NAD", "setting": "[12]", "value": "10 nM (inactive)"}
    ]},
    {"smiles": "CCN(CC)CCNC(C(=O)OCCC(C)C)c1ccccc1", "note": "(stereo unspecified)", "values": [
      {"measurement": "nuclear beta-catenin stimulation", "setting": "[1]; at 10 µM", "value": "-0.8% (inactive)"},
      {"measurement": "nuclear beta-catenin stimulation", "setting": "[1]; stimulation, at 2 µM", "value": -0.5, "unit": "%"},
      {"measurement": "insulin secretion stimulation", "setting": "[2]", "value": "32.4% (active)"},
      {"measurement": "viability decrease", "setting": "[3]", "value": "6.1% (inactive)"},
      {"measurement": "tube area decrease", "setting": "[4]", "value": "-3.9% (inactive)"},
      {"measurement": "GLP1 secretion stimulation", "setting": "[5]", "value": "8.2% (inactive)"},
      {"measurement": "inhibition of viability", "setting": "[6]", "value": "0.2% (inactive)"},
      {"measurement": "viability decrease (inhibition)", "setting": "[7]", "value": "26.1% (inactive)"},
      {"measurement": "viability decrease (inhibition)", "setting": "[8]", "value": "9.9% (inactive)"},
      {"measurement": "red/green cell ratio (normalised)", "setting": "[9]", "value": "1.16 (inactive)"},
      {"measurement": "normalised cell number", "setting": "[9]; [15]", "value": 0.66},
      {"measurement": "normalised cell number", "setting": "[9]; [16]", "value": 0.76},
      {"measurement": "fold change", "setting": "[10]; [17]", "value": "0.979 (inactive)"},
      {"measurement": "fold change", "setting": "[10]; [18]", "value": 0.754},
      {"measurement": "cell count", "setting": "[10]; [19]", "value": 8430},
      {"measurement": "cell count", "setting": "[10]; [20]", "value": 8620},
      {"measurement": "z-score", "setting": "[11]; [21]", "value": "0.328 (inactive)"},
      {"measurement": "z-score", "setting": "[11]; [22]", "value": 0.121},
      {"measurement": "remaining NAD", "setting": "[12]", "value": "10 nM (inactive)"}
    ]},
    {"smiles": "O=C(Oc1ccccc1C(=O)O)c1ccccc1O", "values": [
      {"measurement": "parasite load remaining", "setting": "[13]", "value": "63.4% (inactive)"},
      {"measurement": "viability", "setting": "[13]", "value": 139, "unit": "%"},
      {"measurement": "nuclear beta-catenin stimulation", "setting": "[1]; at 10 µM", "value": "0.1% (inactive)"},
      {"measurement": "nuclear beta-catenin stimulation", "setting": "[1]; stimulation, at 2 µM", "value": 0.1, "unit": "%"},
      {"measurement": "insulin secretion stimulation", "setting": "[2]", "value": "-0.5% (inactive)"},
      {"measurement": "viability decrease", "setting": "[3]", "value": "13.4% (inactive)"},
      {"measurement": "tube area decrease", "setting": "[4]", "value": "3.9% (inactive)"},
      {"measurement": "GLP1 secretion stimulation", "setting": "[5]", "value": "-0.4% (inactive)"},
      {"measurement": "inhibition of viability", "setting": "[6]", "value": "0.8% (inactive)"},
      {"measurement": "viability decrease (inhibition)", "setting": "[7]", "value": "16.6% (inactive)"},
      {"measurement": "viability decrease (inhibition)", "setting": "[8]", "value": "24.3% (inactive)"},
      {"measurement": "red/green cell ratio (normalised)", "setting": "[9]", "value": "1.15 (inactive)"},
      {"measurement": "normalised cell number", "setting": "[9]; [15]", "value": 1.17},
      {"measurement": "normalised cell number", "setting": "[9]; [16]", "value": 1.35},
      {"measurement": "fold change", "setting": "[10]; [17]", "value": "0.931 (inactive) and 0.896 (inactive)"},
      {"measurement": "fold change", "setting": "[10]; [18]", "value": "1.03 and 3.07"},
      {"measurement": "cell count", "setting": "[10]; [19]", "value": "8500 and 11000"},
      {"measurement": "cell count", "setting": "[10]; [20]", "value": "9120 and 12300"},
      {"measurement": "z-score", "setting": "[11]; [21]", "value": "-0.0904 (inactive)"},
      {"measurement": "z-score", "setting": "[11]; [22]", "value": -0.293},
      {"measurement": "remaining NAD", "setting": "[12]", "value": "10 nM (inactive)"}
    ]},
    {"smiles": "C[C@@H](O)[C@H]1C(=O)N2C(C(=O)O)=C(SCCN=CN)C[C@H]12", "values": [
      {"measurement": "survival", "setting": "[14]", "value": "8.25 (inactive)"},
      {"measurement": "parasite load remaining", "setting": "[13]", "value": "97.9% (inactive) and 82.7% (inactive) and 21.5% (inactive)"},
      {"measurement": "viability", "setting": "[13]", "value": "121% and 75.9% and 75.5%"},
      {"measurement": "nuclear beta-catenin stimulation", "setting": "[1]; at 10 µM", "value": "0.4% (inactive)"},
      {"measurement": "nuclear beta-catenin stimulation", "setting": "[1]; stimulation, at 2 µM", "value": 4, "unit": "%"},
      {"measurement": "insulin secretion stimulation", "setting": "[2]", "value": "-0.5% (inactive)"},
      {"measurement": "viability decrease", "setting": "[3]", "value": "6.7% (inactive)"},
      {"measurement": "tube area decrease", "setting": "[4]", "value": "8.2% (inactive)"},
      {"measurement": "GLP1 secretion stimulation", "setting": "[5]", "value": "-1.8% (inactive)"},
      {"measurement": "inhibition of viability", "setting": "[6]", "value": "1.15% (inactive)"},
      {"measurement": "viability decrease (inhibition)", "setting": "[7]", "value": "-18.3% (inactive)"},
      {"measurement": "viability decrease (inhibition)", "setting": "[8]", "value": "2% (inactive)"},
      {"measurement": "red/green cell ratio (normalised)", "setting": "[9]", "value": "0.95 (inactive)"},
      {"measurement": "normalised cell number", "setting": "[9]; [15]", "value": 1.17},
      {"measurement": "normalised cell number", "setting": "[9]; [16]", "value": 1.11},
      {"measurement": "fold change", "setting": "[10]; [17]", "value": "1.02 (inactive) and 0.837 (inactive) and 0.836 (inactive)"},
      {"measurement": "fold change", "setting": "[10]; [18]", "value": "2.4 and 1.6 and 1.5"},
      {"measurement": "cell count", "setting": "[10]; [19]", "value": "10800 and 9100 and 8570"},
      {"measurement": "cell count", "setting": "[10]; [20]", "value": "10500 and 10900 and 10300"},
      {"measurement": "z-score", "setting": "[11]; [21]", "value": "0.502 (inactive) and 0.0491 (inactive)"},
      {"measurement": "z-score", "setting": "[11]; [22]", "value": "-0.015 and -0.95"},
      {"measurement": "remaining NAD", "setting": "[12]", "value": "10 nM (inactive)"}
    ]}
  ]
}
